This is an account of results in PMC7819943, “Rice protein-binding microarrays: a tool to detect cis-acting elements near promoter regions in rice”.

The full ranking holds about 68,000 sequences; the median of “fluorescence intensity (a.u.)” is about 9,100, and the highest 2% start at about 16,000. The entries come from a sample that favours the highest values as a whole.

In the experiment the target is OsWRKY34 (Oryza sativa, UniProt Q0JBA9 1-250). Briefly: protein-binding microarray (RPBM); PBS, 2% BSA, 51.3 ng/ul salmon testes DNA, 50 uM zinc acetate, 200 nM TF, 25 C, 1 h; high values mean tight binding. As to conditions: protein: recombinant; tags: N-terminal polyhistidine and DsRed monomer fusion (pET32a); label: CyDye5-dUTP incorporated in the synthesized complementary strand; 3' TTTTT single-stranded linker to array surface; dsDNA, one strand shown. In short, it runs like this: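 Using Ni–NTA, transcription factors fused N-terminally to polyhistidine and DsRed were purified after expression in E. coli BL21-CodonPlus. These were incubated at 200 nM with a blocked, double-stranded custom Agilent array for 1 h at 25 °C in a buffer containing 50 µM zinc acetate, and the array was washed. The binding signal is per-feature fluorescence intensity (arbitrary units) on an Axon 4000B scanner.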
Sequence of OsWRKY34 (Q0JBA9 entry or part of it): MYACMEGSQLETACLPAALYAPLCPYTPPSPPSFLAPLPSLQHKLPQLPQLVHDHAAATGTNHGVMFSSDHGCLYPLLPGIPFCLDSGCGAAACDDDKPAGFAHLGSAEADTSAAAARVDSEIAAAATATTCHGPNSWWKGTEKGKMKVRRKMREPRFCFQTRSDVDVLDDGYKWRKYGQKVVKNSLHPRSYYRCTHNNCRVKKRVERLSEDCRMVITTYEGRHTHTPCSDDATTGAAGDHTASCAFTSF
For the sequence “ACCTCGGAAAGTACGGGGTTCTCGTCGGCTGGGTGGGTGTCGGAGTCACCTAGTGCAG”, the binding signal was 11500 fluorescence intensity (a.u.). Turning to “ATGTATTGGTGTTATGCCTTCTGTTTATTTTATTTGCTCCCGGAGTCACCTAGTGCAG”, the binding signal was 8730 fluorescence intensity (a.u.). As for “TGACCACCATTGCTGCTTCTGCTTCTTCTTGTATGTATACCGGAGTCACCTAGTGCAG”, the binding signal was 17200 fluorescence intensity (a.u.). For the sequence “CCGCTGCTGTTTTCTTTTCTTTTGTAAGTGTGTAACGTTACGGAGTCACCTAGTGCAG”, the binding signal was 9400 fluorescence intensity (a.u.). Turning to “CATATGTATGAGGGTATCTTTGTTTTGGCTTTGGTCCCTTCGGAGTCACCTAGTGCAG”, the binding signal is 10200 fluorescence intensity (a.u.). As for “CAAATTCTAGACTTTTTGGTGGGTTGCGTGCGAGGGGTGGCGGAGTCACCTAGTGCAG”, the binding signal is 10500 fluorescence intensity (a.u.). Regarding “CTAGCCCGTTAACATTACTGTTCATCTCCCTATCCGTCTCCGGAGTCACCTAGTGCAG”, the binding signal was 9570 fluorescence intensity (a.u.). “AAGACACAGCTTCAACACGTAACCTATGCACTACACACTACGGAGTCACCTAGTGCAG”: the binding signal is 11700 fluorescence intensity (a.u.).

Take “TGGCGAGGAGGTGGTGGTGGTTGTGGTGGGTGCGGCCATGCGGAGTCACCTAGTGCAG”: the binding signal was 12100 fluorescence intensity (a.u.).

“GGAGGCATGATGGCGGCATGGTGGAGGGTGGGGTGACGTGCGGAGTCACCTAGTGCAG”: the binding signal is 12000 fluorescence intensity (a.u.). With “ATCCAAGCCGTCCATCTTCACCCGTCACTGTCACTCGCCACGGAGTCACCTAGTGCAG”, the binding signal was 16900 fluorescence intensity (a.u.). As to “AACTTGAGCGTTGACCGCTTTGACTCCTCTTCTTTCTCCACGGAGTCACCTAGTGCAG”, the binding signal is 24900 fluorescence intensity (a.u.). “GGAGGAGCGGTGCGTGGGGTCAGCGGCCGGCGGGAGGGCACGGAGTCACCTAGTGCAG”: the binding signal is 9670 fluorescence intensity (a.u.). Consider “AACACTCACATCAAGTCATCAACCGACCTTGTCAAGTCAACGGAGTCACCTAGTGCAG”, for which the binding signal is 10600 fluorescence intensity (a.u.). As to “AGGCTTCCAATCTTGTGCTAATCTGCTGGTGAAGTATATGCGGAGTCACCTAGTGCAG”, the binding signal is 8480 fluorescence intensity (a.u.). For “CTTTTTGTTTTGGCCTTGACGTCGTGTTCACCGCCTCTACCGGAGTCACCTAGTGCAG”, the binding signal was 11800 fluorescence intensity (a.u.).

Regarding “GCTGTTCCATGCTCCACAACCCCGGGTCATTGACCCAATCCGGAGTCACCTAGTGCAG”, the binding signal is 16700 fluorescence intensity (a.u.).

As for “GAATGTTGATGCTGTTGATGCATGCACCTGCCGAAGGCCGCGGAGTCACCTAGTGCAG”, the binding signal is 9170 fluorescence intensity (a.u.). “AGGCAGGGTGGGTGGGTGGTGGGCTTGCTCGCTCCGCGTCCGGAGTCACCTAGTGCAG”: the binding signal is 19700 fluorescence intensity (a.u.). For “CGCCACCACTGCTGCCATCGTCAACATCCTATATGATTTTCGGAGTCACCTAGTGCAG” the value was 13400 fluorescence intensity (a.u.); for “TACATGTCTTAGAGCTACACATCTCTGATTTTTTTTTACACGGAGTCACCTAGTGCAG”, 8950 fluorescence intensity (a.u.); for “GACGAATGGTCAAACACGTACTAAAAAGTCAACGGTGTCACGGAGTCACCTAGTGCAG”, 12200 fluorescence intensity (a.u.).

As to “TTAAATGAGTGTTGACTTTTCGTATAACGTTTGACCATTTCGGAGTCACCTAGTGCAG”, the binding signal was 14600 fluorescence intensity (a.u.). In the case of “CCTCGGCCTATAGTGTTGGGTTTGGGTGTTGGTTTTTCCCCGGAGTCACCTAGTGCAG”, the binding signal is 15600 fluorescence intensity (a.u.). Consider “CATTTATCTATTTATCTATCTATATATATTATATTATATTCGGAGTCACCTAGTGCAG”, for which the binding signal was 8560 fluorescence intensity (a.u.).

On to “TGACAATGGTGTTGCATCTCCAAAGCTGCAGAAACAAACACGGAGTCACCTAGTGCAG”, for which the binding signal was 48300 fluorescence intensity (a.u.). With “CTTCCTCCGTTTCACAATGTAAGTCGTTCTAGCATTTTTCCGGAGTCACCTAGTGCAG”, the binding signal was 8110 fluorescence intensity (a.u.). With “ACTTTTTTTGGTGACTATGTGTTTCCCTGTGGTGGGCTTCCGGAGTCACCTAGTGCAG”, the binding signal was 12000 fluorescence intensity (a.u.). With “TCCTTCCCTAAATGTTTGACGCCGTTGACTTTTTTAAACACGGAGTCACCTAGTGCAG”, the binding signal was 16600 fluorescence intensity (a.u.). Take “GTATGCCATTCGCCCAAGATGCTTTTGCTTCGCATGGACCCGGAGTCACCTAGTGCAG”: the binding signal is 8540 fluorescence intensity (a.u.). Regarding “GTGGGTGGGATCCAGGAAGATTTTAAGCTGACTGCTGCGGCGGAGTCACCTAGTGCAG”, the binding signal was 8510 fluorescence intensity (a.u.).

As to “TACCTCTCTTCTCTTCTCCAATCTCTATCTATGTCTTCTTCGGAGTCACCTAGTGCAG”, the binding signal was 8640 fluorescence intensity (a.u.). For the sequence “ATACATGACGCCGTTGATTTTTTAATCAACGTTTGACCATCGGAGTCACCTAGTGCAG”, the binding signal was 8210 fluorescence intensity (a.u.). As for “ATAGCCAACTATTACTTTTAAATTATTTATAGTCAAATTTCGGAGTCACCTAGTGCAG”, the figure is 9190 fluorescence intensity (a.u.). As for “GTTTCCTTCGTTTCAGATTACTCATTATTTTAGCTTTTTTCGGAGTCACCTAGTGCAG”, the figure is 13800 fluorescence intensity (a.u.); as for “GGATTTTCTTCCGATCTCGCTTCCACCTCGCCGCCTCGCCCGGAGTCACCTAGTGCAG”, 9120 fluorescence intensity (a.u.); as for “ACGCTGTTGTAATTCCAGATGTTGGTCAGTAGTCATTACTCGGAGTCACCTAGTGCAG”, 10700 fluorescence intensity (a.u.). For “CCTCCTCTCCCTTTTCTGCTGTTTCTCTCTCTCACACACTCGGAGTCACCTAGTGCAG” the value was 8470 fluorescence intensity (a.u.); for “GAATTCATACTTTTTCCTATATTTATCTTTGGCCTTAATCCGGAGTCACCTAGTGCAG”, 8560 fluorescence intensity (a.u.).

Turning to “GTAGATGTCGGGTGGGATGGTTTCAGGAAAAGAAACATGACGGAGTCACCTAGTGCAG”, the binding signal is 12800 fluorescence intensity (a.u.). For “TAGTCAAACGTTGAAAAAAAAAGTCAACGGCGTCACACATCGGAGTCACCTAGTGCAG”, the binding signal was 20900 fluorescence intensity (a.u.). Turning to “AGGTACGCACGCGCGGTGGAGGAGGAGGAGGAGGAGGAGGCGGAGTCACCTAGTGCAG”, the binding signal was 10900 fluorescence intensity (a.u.).
